Test results reported in the supplement of paper PMC10849652.
About 8,800 targets were measured; listed, in parts, are those with a hit and a random draw of the rest. About 0.5% of all pairs of compound and target were hits.

Tests used:
Test in all cases: log2 fold change, soluble protein after heating vs DMSO (PISA); higher = thermal stabilisation; K562 lysate, 10 uM; active = over 0.2 and 3.5 SD of the protein, either way, in both replicates (recomputed)
alvocidib = compound: CN1CC[C@H](c2c(O)cc(O)c3c(=O)cc(-c4ccccc4Cl)oc23)[C@H](O)C1 [alvocidib]
Procedure, shortened: (§1)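 K562 pellets were dounce-homogenised in PBS pH 7.4 with 1 mM MgCl2, and the crude extract at 1 mg/mL protein was treated with 10 μM compound for 30 min. Aliquots were heated for 3 min across 48°C-58°C, pooled, and brought to 0.5% NP-40 at 4°C; soluble protein was the supernatant after 21,000xg for 90 min. Soluble protein was quantified by TMTpro 16plex LC-MS/MS with channel sums equalised, and reported as log2 fold change in thermal stability against DMSO controls, with values from duplicates.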

Tubastatin A = compound: CN1CCc2c(c3ccccc3n2Cc2ccc(C(=O)NO)cc2)C1 [Tubastatin A]
Procedure, shortened: as §1

[1] = compound: CNc1nc(-c2ccc3c(N)n[nH]c3c2)cc(N2C[C@@H](C(=O)NC3CCCCC3)CC[C@H]2C)n1
Procedure, shortened: as §1

[2] = compound: COc1cc2nc(-c3cc(F)ccc3O)nc(N[C@@H]3CNC[C@H]3C(C)(C)O)c2cc1OC
Procedure, shortened: as §1

lapatinib = compound: CS(=O)(=O)CCNCc1ccc(-c2ccc3ncnc(Nc4ccc(OCc5cccc(F)c5)c(Cl)c4)c3c2)o1 [lapatinib]
Procedure, shortened: as §1

pictilisib = compound: CS(=O)(=O)N1CCN(Cc2cc3nc(-c4cccc5[nH]ncc45)nc(N4CCOCC4)c3s2)CC1 [pictilisib]
Procedure, shortened: as §1

crizotinib = compound: C[C@@H](Oc1cc(-c2cnn(C3CCNCC3)c2)cnc1N)c1c(Cl)ccc(F)c1Cl [crizotinib]
Procedure, shortened: as §1

[3] = compound: C[C@H](C1=CC=C(C=C1)C(=O)NC2=C3C=CNC3=NC=C2)N
Procedure, shortened: as §1

duvelisib = compound: C[C@H](Nc1ncnc2nc[nH]c12)c1cc2cccc(Cl)c2c(=O)n1-c1ccccc1 [duvelisib]
Procedure, shortened: as §1

gandotinib = compound: Cc1cc(Nc2cc(CN3CCOCC3)c3nc(C)c(Cc4ccc(Cl)cc4F)n3n2)n[nH]1 [gandotinib]
Procedure, shortened: as §1

doramapimod = compound: Cc1ccc(-n2nc(C(C)(C)C)cc2NC(=O)Nc2ccc(OCCN3CCOCC3)c3ccccc23)cc1 [doramapimod]
Procedure, shortened: as §1

bafetinib = compound: Cc1ccc(NC(=O)c2ccc(CN3CC[C@H](N(C)C)C3)c(C(F)(F)F)c2)cc1Nc1nccc(-c2cncnc2)n1 [bafetinib]
Procedure, shortened: as §1

[4] = compound: Cc1cccc(CC(=O)N2CCc3c2ccc(-c2cn(C)c4ncnc(N)c24)c3F)n1
Procedure, shortened: as §1

defactinib = compound: CNC(=O)c1ccc(Nc2ncc(C(F)(F)F)c(NCc3nccnc3N(C)S(C)(=O)=O)n2)cc1 [defactinib]
Procedure, shortened: as §1

encorafenib = compound: COC(=O)N[C@@H](C)CNc1nccc(-c2cn(C(C)C)nc2-c2cc(Cl)cc(NS(C)(=O)=O)c2F)n1 [encorafenib]
Procedure, shortened: as §1

[5] = compound: COC(=O)[C@H](CCSC)NC(=O)C1=C(C=C(C=C1)NC[C@H](CS)N)C2=CC=CC=C2
Procedure, shortened: as §1

tozasertib = compound: Cc1cc(Nc2cc(N3CCN(C)CC3)nc(Sc3ccc(NC(=O)C4CC4)cc3)n2)n[nH]1 [tozasertib]
Procedure, shortened: as §1

[6] = compound: CNC(=O)C1=CC=CC=C1NC2=NC(=NC=C2Cl)NC3=C(C=C(C=C3)N4CCOCC4)OC
Procedure, shortened: as §1

alisertib = compound: COc1cc(Nc2ncc3c(n2)-c2ccc(Cl)cc2C(c2c(F)cccc2OC)=NC3)ccc1C(=O)O [alisertib]
Procedure, shortened: as §1

gefitinib = compound: COc1cc2ncnc(Nc3ccc(F)c(Cl)c3)c2cc1OCCCN1CCOCC1 [gefitinib]
Procedure, shortened: as §1

Measured: log2 fold change

CHMP4A (UniProt H0YIN6)
inactive: alvocidib -0.197 | Tubastatin A 0.193 | [1] 0.528 | [2] 0.104 | lapatinib -0.078 | pictilisib -0.071 | crizotinib -0.211 | [3] -0.091 | duvelisib 0 | gandotinib 0.451 | doramapimod -0.059 | bafetinib -0.098 | [4] 0.325

CPLX1 (UniProt O14810)
Chain of UniProt O14810 (O14810 whole entry, looked up): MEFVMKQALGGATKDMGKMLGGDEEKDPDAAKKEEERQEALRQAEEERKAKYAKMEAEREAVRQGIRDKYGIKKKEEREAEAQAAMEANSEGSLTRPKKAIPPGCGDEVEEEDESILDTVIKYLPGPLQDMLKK
inactive: Tubastatin A 0.04 | defactinib 0.144 | [1] -0.127 | encorafenib -0.017 | [5] -0.415 | [2] -0.005 | lapatinib -0.095 | duvelisib -0.001 | tozasertib 0.167

DNM2 isoform 4 (UniProt P50570)
Chain of UniProt P50570 (P50570 whole entry, looked up): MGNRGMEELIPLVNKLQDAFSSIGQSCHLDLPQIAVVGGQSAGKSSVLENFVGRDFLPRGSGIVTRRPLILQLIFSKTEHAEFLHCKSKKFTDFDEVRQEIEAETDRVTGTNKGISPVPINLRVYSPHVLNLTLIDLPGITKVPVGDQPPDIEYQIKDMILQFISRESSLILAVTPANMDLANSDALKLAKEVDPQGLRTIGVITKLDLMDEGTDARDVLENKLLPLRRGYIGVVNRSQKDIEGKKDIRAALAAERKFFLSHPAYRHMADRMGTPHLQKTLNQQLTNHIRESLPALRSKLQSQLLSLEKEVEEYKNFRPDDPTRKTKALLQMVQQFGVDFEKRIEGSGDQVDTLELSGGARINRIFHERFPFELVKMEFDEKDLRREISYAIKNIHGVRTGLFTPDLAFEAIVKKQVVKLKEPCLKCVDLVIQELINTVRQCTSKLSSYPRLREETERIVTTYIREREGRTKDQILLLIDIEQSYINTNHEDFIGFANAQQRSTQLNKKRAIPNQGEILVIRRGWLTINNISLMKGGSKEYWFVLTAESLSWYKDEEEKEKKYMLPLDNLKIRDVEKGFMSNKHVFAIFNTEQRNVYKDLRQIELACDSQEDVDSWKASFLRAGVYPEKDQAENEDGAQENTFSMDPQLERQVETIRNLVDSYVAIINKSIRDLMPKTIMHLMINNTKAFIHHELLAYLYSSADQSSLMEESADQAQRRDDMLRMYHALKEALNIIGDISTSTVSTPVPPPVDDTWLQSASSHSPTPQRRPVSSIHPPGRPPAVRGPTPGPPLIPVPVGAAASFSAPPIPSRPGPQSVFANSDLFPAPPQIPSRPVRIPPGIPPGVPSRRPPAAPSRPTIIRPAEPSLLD
inactive: alvocidib -0.16 | Tubastatin A -0.095 | [6] -0.278 | [1] 0.055 | encorafenib 0.13 | [5] 0.06 | alisertib -0.007 | [2] -0.032 | gefitinib 0.029 | lapatinib 0.031 | crizotinib 0.014 | [3] -0.16 | duvelisib 0.015 | gandotinib -0.134 | tozasertib -0.084 | doramapimod 0.066 | [4] 0.16

CLASP2 (UniProt O75122)
Chain of UniProt O75122 (O75122 whole entry, looked up): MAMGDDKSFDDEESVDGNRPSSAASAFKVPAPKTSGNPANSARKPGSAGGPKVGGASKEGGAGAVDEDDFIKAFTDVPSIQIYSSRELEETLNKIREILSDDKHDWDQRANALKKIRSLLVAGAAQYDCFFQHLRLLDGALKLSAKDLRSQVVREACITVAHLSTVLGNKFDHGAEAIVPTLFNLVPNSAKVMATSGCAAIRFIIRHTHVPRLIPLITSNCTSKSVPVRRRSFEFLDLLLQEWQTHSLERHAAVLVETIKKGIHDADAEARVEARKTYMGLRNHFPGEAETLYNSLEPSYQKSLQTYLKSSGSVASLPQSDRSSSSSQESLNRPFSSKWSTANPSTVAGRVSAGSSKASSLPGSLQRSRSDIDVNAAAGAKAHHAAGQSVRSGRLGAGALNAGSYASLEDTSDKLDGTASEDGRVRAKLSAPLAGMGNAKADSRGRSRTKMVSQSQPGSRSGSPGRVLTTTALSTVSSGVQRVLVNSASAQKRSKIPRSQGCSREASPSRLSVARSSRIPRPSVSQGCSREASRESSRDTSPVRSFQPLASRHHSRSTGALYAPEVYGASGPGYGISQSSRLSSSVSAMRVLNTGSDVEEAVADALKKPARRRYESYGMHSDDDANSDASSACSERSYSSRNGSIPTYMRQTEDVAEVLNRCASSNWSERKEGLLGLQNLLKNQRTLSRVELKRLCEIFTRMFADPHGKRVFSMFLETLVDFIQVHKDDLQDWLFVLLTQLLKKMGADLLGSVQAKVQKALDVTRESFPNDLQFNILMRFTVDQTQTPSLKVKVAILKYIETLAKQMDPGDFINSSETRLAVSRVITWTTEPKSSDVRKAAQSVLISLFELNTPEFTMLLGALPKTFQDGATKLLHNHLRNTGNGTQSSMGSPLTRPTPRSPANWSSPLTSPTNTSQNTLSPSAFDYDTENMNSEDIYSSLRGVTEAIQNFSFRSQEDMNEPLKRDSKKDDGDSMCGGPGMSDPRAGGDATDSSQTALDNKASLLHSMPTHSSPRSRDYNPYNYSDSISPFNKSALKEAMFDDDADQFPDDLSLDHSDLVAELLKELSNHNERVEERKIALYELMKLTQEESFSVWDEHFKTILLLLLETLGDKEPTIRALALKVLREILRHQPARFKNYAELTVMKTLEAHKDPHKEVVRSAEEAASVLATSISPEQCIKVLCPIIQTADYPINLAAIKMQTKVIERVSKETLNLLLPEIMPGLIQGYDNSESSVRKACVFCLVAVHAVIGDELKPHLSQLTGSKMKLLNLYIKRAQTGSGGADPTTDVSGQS
inactive: alvocidib -0.139 | Tubastatin A -0.066 | defactinib 0.002 | encorafenib 0.058 | [5] -0.071 | alisertib 0.182 | [2] 0.037 | gefitinib -0.047 | lapatinib 0.003 | crizotinib 0.127 | [3] -0.086 | gandotinib -0.031 | tozasertib 0.052 | doramapimod -0.001 | bafetinib -0.199 | [4] 0.067

CYP2S1 isoform 2 (UniProt Q96SQ9)
Chain of UniProt Q96SQ9 (Q96SQ9 whole entry, looked up): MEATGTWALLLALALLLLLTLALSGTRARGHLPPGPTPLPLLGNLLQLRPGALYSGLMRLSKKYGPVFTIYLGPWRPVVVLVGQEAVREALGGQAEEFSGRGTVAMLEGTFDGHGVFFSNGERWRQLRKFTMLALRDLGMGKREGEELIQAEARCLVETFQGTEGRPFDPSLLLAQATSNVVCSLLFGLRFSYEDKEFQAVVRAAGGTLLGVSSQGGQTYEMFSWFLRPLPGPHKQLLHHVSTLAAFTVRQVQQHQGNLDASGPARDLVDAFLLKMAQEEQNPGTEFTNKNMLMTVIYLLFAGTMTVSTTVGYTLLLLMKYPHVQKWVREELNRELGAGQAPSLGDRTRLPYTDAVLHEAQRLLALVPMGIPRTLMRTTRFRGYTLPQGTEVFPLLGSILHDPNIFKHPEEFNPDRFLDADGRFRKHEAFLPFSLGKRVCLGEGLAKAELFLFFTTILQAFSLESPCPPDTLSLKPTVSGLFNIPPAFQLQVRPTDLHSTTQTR
inactive: Tubastatin A 0.027 | [6] -0.085 | defactinib -0.022 | [1] -0.151 | encorafenib 0.024 | [5] 0 | [2] -0.219 | lapatinib 0.316 | crizotinib 0.023 | duvelisib -0.075 | tozasertib -0.023 | doramapimod -0.057

CRLS1 (UniProt Q9UJA2)
Chain of UniProt Q9UJA2 (Q9UJA2 whole entry, looked up): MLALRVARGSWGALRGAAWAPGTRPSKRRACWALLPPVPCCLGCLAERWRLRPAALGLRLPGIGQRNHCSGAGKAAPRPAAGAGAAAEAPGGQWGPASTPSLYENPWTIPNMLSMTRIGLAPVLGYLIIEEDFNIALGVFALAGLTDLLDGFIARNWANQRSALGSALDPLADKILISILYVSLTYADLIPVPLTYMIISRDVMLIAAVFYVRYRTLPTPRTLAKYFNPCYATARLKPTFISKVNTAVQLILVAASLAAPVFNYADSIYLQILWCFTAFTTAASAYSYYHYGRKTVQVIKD
inactive: alvocidib 0.056 | Tubastatin A 0.007 | [6] 0.068 | alisertib 0.076 | [2] -0.017 | gefitinib 0.079 | lapatinib -0.003 | pictilisib -0.107 | crizotinib -0.086 | [3] 0.084 | gandotinib -0.105 | doramapimod -0.062 | bafetinib -0.437 | [4] -0.176
